Measured values as given in the supplement of paper PMC11732987, “Enantioselective OTUD7B fragment discovery through chemoproteomics screening and high-throughput optimisation” (Communications Chemistry, 2025).

Legend:
Assay in all cases: log2 ratio of Biotin-Ahx-Ub-VS probe labelling (fragment/DMSO); higher = less target engagement (more negative = stronger competition), active = hit call of the paper (q ≤ 0.05, log2 ratio ≤ -1)
Conditions in all cases: compound concentration: 200 uM; treatment time: 3 h
USP19 = target: T1, USP19 (UniProt O94966)
T1 sequence (whole entry): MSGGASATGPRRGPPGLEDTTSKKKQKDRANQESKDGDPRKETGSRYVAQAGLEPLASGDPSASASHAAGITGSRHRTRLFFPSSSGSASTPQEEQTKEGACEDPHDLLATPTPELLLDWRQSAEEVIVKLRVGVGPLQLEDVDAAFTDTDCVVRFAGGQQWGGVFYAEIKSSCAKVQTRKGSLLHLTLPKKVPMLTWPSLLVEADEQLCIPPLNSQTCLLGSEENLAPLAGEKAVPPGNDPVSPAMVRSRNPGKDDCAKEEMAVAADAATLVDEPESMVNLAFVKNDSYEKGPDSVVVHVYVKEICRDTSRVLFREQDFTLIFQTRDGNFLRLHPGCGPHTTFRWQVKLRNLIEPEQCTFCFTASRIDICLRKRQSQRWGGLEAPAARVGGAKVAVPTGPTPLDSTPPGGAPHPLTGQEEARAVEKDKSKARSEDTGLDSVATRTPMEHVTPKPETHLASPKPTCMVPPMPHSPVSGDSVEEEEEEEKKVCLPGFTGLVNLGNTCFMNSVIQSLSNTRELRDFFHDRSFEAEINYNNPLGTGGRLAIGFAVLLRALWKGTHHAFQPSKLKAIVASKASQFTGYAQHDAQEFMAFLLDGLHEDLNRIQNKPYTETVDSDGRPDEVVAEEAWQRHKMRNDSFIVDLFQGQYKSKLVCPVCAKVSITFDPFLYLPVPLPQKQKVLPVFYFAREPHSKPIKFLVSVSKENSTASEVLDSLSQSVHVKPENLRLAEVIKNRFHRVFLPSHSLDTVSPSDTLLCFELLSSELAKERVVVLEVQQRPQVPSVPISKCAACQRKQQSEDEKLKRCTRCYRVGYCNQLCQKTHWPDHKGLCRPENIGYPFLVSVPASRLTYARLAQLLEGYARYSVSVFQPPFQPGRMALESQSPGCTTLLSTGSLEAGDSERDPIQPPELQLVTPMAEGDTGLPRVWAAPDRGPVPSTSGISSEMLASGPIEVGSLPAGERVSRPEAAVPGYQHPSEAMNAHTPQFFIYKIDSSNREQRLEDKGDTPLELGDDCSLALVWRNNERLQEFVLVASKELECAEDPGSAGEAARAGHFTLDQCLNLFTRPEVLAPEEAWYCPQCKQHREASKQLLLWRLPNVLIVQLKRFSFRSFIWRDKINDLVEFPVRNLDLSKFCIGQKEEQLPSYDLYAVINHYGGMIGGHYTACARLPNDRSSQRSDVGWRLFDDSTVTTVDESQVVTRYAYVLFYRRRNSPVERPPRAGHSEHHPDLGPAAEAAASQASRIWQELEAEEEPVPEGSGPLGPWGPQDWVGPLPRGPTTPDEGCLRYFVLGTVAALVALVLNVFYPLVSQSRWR
Method in brief: (§1)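 HEK293T lysate in Tris/CHAPS/IGEPAL buffer with protease inhibitors (495 µg per sample) was given fragment at 200 µM or vehicle for 3 h, in triplicate. It then received Biotin-Ahx-Ub-VS at 0.5 µM final for 1 h. Labelled DUBs were NeutrAvidin-enriched, digested with LysC and trypsin, and run by diaPASEF LC-MS/MS. Values are average log2 fragment/vehicle ratios by unpaired t-test on global-median-normalised Spectronaut quantities of proteins with ≥2 unique peptides.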

USP22 = target: T2, USP22 (UniProt Q9UPT9)
T2 sequence (whole entry): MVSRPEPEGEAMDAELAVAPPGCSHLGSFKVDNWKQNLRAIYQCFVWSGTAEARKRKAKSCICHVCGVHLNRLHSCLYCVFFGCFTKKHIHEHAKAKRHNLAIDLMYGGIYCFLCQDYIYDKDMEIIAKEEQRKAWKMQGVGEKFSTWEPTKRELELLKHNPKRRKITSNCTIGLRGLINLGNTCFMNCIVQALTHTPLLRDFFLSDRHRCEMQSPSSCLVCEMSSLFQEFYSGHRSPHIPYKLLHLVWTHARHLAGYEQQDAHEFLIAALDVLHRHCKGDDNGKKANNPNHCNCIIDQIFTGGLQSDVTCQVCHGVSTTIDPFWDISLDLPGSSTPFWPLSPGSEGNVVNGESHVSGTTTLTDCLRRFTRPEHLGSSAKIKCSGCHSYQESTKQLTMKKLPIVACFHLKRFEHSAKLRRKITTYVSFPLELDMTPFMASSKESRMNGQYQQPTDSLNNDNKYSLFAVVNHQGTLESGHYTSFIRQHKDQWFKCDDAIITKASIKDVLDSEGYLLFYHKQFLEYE
Method in brief: as §1

USP24 = USP24 (UniProt Q9UPU5)
USP24, sequence (Q9UPU5 whole entry): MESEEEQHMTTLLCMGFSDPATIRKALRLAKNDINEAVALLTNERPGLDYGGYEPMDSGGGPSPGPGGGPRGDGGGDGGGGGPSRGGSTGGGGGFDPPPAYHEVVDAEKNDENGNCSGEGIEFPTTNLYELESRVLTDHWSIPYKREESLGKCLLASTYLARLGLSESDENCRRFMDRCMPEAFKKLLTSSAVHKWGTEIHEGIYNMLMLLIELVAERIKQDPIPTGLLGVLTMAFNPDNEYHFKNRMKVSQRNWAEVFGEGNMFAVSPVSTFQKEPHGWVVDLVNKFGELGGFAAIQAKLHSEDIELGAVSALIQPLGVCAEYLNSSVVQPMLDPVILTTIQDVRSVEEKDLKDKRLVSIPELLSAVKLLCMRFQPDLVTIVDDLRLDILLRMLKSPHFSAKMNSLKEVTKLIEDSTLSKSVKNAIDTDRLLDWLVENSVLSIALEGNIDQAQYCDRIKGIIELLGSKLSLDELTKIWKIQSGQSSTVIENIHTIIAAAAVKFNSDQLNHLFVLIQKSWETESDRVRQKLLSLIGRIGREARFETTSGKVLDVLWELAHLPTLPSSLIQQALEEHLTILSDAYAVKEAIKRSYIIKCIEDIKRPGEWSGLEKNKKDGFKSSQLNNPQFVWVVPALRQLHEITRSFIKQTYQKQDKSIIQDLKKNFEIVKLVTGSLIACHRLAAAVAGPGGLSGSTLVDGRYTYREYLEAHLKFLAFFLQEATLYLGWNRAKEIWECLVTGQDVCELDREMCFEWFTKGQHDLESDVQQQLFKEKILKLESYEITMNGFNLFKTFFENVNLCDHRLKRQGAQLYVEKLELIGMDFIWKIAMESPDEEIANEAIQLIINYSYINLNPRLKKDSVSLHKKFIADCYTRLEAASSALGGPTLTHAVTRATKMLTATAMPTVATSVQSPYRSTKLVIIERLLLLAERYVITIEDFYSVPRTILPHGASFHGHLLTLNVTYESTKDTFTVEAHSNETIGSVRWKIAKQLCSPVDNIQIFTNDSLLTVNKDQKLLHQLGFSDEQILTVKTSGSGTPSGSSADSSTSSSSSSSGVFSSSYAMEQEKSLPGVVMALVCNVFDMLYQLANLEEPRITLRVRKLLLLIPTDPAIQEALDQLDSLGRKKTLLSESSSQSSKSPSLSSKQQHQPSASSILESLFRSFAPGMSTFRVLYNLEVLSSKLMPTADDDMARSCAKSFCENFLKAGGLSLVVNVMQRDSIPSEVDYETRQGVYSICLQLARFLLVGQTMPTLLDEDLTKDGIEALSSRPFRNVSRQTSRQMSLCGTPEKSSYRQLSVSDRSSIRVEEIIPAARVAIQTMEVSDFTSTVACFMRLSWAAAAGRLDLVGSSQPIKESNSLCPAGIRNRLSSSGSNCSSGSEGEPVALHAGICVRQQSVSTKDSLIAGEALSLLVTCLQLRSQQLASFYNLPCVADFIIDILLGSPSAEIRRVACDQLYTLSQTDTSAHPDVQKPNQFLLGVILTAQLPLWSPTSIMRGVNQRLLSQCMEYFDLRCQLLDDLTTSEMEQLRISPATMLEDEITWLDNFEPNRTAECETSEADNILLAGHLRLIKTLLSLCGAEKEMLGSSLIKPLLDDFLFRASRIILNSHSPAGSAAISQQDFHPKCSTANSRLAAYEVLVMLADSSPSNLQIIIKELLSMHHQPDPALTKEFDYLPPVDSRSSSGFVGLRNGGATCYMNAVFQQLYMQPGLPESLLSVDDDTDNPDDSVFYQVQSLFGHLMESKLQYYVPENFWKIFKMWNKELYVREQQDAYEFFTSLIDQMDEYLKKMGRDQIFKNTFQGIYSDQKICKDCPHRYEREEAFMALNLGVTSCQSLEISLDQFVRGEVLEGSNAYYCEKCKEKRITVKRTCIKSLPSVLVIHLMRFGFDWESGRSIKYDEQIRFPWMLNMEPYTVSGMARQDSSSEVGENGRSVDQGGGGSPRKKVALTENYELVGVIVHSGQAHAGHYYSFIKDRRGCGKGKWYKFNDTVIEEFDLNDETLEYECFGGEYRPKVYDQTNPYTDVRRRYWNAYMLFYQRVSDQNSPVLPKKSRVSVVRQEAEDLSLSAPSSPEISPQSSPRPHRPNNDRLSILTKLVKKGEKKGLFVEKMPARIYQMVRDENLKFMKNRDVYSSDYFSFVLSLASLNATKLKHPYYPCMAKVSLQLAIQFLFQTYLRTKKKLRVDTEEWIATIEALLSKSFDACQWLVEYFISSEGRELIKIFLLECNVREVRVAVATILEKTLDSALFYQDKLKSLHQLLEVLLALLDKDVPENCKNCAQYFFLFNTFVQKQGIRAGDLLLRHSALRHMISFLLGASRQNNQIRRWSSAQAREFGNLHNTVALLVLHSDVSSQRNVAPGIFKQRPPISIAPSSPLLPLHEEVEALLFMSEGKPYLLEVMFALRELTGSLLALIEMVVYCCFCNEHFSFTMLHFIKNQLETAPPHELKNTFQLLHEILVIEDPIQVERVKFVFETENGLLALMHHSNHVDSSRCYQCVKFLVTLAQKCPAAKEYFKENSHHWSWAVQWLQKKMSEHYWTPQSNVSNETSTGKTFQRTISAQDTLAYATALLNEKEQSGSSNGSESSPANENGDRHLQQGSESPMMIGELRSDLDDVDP
Method in brief: as §1

USP25 = target: T3, USP25 (UniProt Q9UHP3)
T3 sequence (whole entry): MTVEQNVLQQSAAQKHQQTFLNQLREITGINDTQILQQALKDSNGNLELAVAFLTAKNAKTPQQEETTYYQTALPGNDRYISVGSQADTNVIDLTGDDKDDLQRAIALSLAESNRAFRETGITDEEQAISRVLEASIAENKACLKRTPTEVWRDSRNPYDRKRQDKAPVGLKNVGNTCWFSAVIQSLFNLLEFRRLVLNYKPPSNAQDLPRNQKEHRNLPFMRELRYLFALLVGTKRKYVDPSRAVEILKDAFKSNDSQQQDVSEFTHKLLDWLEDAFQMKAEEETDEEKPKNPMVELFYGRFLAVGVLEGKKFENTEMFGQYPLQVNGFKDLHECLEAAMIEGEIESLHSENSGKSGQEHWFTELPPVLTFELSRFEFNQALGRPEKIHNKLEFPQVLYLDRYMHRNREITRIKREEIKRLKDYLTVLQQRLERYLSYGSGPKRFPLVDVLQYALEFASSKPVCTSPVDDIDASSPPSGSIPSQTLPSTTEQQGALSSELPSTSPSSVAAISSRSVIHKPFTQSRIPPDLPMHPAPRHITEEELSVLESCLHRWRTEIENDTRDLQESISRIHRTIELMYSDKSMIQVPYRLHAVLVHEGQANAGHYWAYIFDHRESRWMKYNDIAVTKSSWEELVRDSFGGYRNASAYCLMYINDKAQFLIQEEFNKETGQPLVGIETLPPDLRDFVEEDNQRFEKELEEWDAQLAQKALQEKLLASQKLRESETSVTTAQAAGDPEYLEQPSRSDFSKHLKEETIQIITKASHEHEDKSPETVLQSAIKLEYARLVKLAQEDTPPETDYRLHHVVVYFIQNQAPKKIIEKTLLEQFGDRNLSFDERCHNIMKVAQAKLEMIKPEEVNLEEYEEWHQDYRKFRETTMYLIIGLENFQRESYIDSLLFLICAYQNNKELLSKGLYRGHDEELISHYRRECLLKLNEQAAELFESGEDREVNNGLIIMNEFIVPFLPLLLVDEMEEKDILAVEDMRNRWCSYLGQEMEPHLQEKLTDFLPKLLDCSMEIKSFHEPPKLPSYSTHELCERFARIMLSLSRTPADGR
Method in brief: as §1

USP28 = target: T4, USP28 (UniProt Q96RU2)
T4 sequence (whole entry): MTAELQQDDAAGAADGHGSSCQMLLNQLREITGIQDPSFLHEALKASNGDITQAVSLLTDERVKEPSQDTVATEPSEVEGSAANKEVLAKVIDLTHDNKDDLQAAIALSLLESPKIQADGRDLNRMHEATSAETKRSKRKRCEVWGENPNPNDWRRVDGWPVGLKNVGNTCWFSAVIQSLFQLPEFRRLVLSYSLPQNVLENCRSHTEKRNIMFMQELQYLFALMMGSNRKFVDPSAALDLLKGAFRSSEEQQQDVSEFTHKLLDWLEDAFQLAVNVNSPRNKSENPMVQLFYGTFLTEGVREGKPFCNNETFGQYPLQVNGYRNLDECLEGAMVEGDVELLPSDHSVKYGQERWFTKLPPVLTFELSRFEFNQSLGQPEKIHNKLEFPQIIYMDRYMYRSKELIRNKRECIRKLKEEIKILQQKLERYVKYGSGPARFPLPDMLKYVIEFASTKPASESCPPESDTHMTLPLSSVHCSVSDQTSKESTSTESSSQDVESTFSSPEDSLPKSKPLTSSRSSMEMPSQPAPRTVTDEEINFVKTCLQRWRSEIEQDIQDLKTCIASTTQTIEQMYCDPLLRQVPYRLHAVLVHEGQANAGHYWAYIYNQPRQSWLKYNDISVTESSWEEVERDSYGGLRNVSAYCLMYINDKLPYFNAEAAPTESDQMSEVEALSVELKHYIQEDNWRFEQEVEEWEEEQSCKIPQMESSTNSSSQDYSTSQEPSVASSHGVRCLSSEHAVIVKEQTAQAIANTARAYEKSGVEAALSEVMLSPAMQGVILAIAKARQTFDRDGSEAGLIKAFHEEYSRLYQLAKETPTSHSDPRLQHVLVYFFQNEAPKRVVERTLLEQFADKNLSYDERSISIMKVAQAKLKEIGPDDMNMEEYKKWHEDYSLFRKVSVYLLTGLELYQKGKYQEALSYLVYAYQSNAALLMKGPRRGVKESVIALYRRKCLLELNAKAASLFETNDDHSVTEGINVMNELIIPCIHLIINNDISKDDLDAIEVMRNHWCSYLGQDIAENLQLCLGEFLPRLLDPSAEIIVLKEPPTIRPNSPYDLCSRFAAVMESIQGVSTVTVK
Method in brief: as §1

Measured: log2 ratio of Biotin-Ahx-Ub-VS probe labelling

Cc1ccc(C(=O)NCCNC(=O)CCl)cc1
inactive: USP19 -0.26 | USP22 -0.00216 | USP24 -0.352 | USP25 -0.498 | USP28 -0.493
